Results filed as inconclusive are left out. Where a call stands in place of a potency, no number is given. Values without a mark were called inactive. Active and inactive are the calls of the source. Calls follow the shape of the dose curve; as a rule, active = well fitted inhibition curve with a large enough effect; inconclusive = small, poorly fitted or top-dose-only effect; inactive = flat fitted curve, though single readings scatter.
Columns and labels:
[1] = qHTS profiling for inhibitors of Plasmodium falciparum proliferation (AID 504749); as to all read-outs here: nearly all actives have a fitted effect of over 60% in size; settings: P. falciparum in erythrocytes, SYBR Green DNA, 72 h; for activity, negative = inhibition: at 28.7 µM (top of the series)
Summary of the method: (§1)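 Quantitative HTS: compounds pinned into medium, infected erythrocytes added (0.3% parasitemia, 2.5% hematocrit), 72 h culture at 37 C under 5% CO2. Saponin/Triton lysis with SYBR Green I, overnight RT, then fluorescence read.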

3D7 = test: as above; settings: P. falciparum in erythrocytes, SYBR Green DNA, 72 h; series mostly up to 28.7 µM
Summary of the method: as §1

7G8 = test: as above; settings: P. falciparum in erythrocytes, SYBR Green DNA, 72 h; series mostly up to 28.7 µM
Summary of the method: as §1

AA1029 = test: as above; settings: P. falciparum in erythrocytes, SYBR Green DNA, 72 h; series mostly up to 28.7 µM
Summary of the method: as §1

AS120 = test: as above; settings: P. falciparum in erythrocytes, SYBR Green DNA, 72 h; series mostly up to 28.7 µM
Summary of the method: as §1

ATS189 = test: as above; settings: P. falciparum in erythrocytes, SYBR Green DNA, 72 h; series mostly up to 28.7 µM
Summary of the method: as §1

ATS95 = test: as above; settings: P. falciparum in erythrocytes, SYBR Green DNA, 72 h; series mostly up to 28.7 µM
Summary of the method: as §1

C2A = test: as above; settings: P. falciparum in erythrocytes, SYBR Green DNA, 72 h; series mostly up to 28.7 µM
Summary of the method: as §1

CP185 = test: as above; settings: P. falciparum in erythrocytes, SYBR Green DNA, 72 h; series mostly up to 28.7 µM
Summary of the method: as §1

CP191 = test: as above; settings: P. falciparum in erythrocytes, SYBR Green DNA, 72 h; series mostly up to 28.7 µM
Summary of the method: as §1

CP192 = test: as above; settings: P. falciparum in erythrocytes, SYBR Green DNA, 72 h; series mostly up to 28.7 µM
Summary of the method: as §1

CP194 = test: as above; settings: P. falciparum in erythrocytes, SYBR Green DNA, 72 h; series mostly up to 28.7 µM
Summary of the method: as §1

CP201 = test: as above; settings: P. falciparum in erythrocytes, SYBR Green DNA, 72 h; series mostly up to 28.7 µM
Summary of the method: as §1

CP203 = test: as above; settings: P. falciparum in erythrocytes, SYBR Green DNA, 72 h; series mostly up to 28.7 µM
Summary of the method: as §1

CP211 = test: as above; settings: P. falciparum in erythrocytes, SYBR Green DNA, 72 h; series mostly up to 28.7 µM
Summary of the method: as §1

CP215 = test: as above; settings: P. falciparum in erythrocytes, SYBR Green DNA, 72 h; series mostly up to 28.7 µM
Summary of the method: as §1

CP217 = test: as above; settings: P. falciparum in erythrocytes, SYBR Green DNA, 72 h; series mostly up to 28.7 µM
Summary of the method: as §1
Potency is read from the fitted curve at half-maximal effect.

SMILES	activity, negative = inhibition ([1]; parasite line A) [%]	activity, negative = inhibition ([1]; parasite line B) [%]	Potency (3D7)	Potency (7G8)	Potency (AA1029)	Potency (AS120)	Potency (ATS189)	Potency (ATS95)	Potency (C2A)	Potency (CP185)	Potency (CP191)	Potency (CP192)	Potency (CP194)	Potency (CP201)	Potency (CP203)	Potency (CP211)	Potency (CP215)	Potency (CP217)	Potency ([1]; parasite line A)	Potency ([1]; parasite line B)
CC1(COc2ccc(CC3SC(=O)NC3=O)cc2)CCCCC1 (stereo unspecified)	11	-0.436	inactive	inactive	inactive	inactive	inactive	inactive	inactive	inactive	inactive	inactive	inactive	inactive	inactive	inactive	inactive	inactive		
CCCCN=C(N)N=C(N)N	-1.88	0.415	inactive	inactive	inactive	inactive	inactive	inactive	inactive	inactive	inactive	inactive	inactive	inactive	inactive	inactive	inactive	inactive		
O=S(=O)(O)c1ccc(O)cc1	4.42	-3.84	inactive	inactive	inactive	inactive	inactive	inactive	inactive	inactive	inactive	inactive	inactive	inactive	inactive	inactive	inactive	inactive		
CCOc1ccccc1OCCN[C@H](C)Cc1ccc(OC)c(S(N)(=O)=O)c1	7.23	1.02	inactive	inactive	inactive	inactive	inactive	inactive	inactive	inactive	inactive	inactive	inactive	inactive	inactive	inactive	inactive	inactive		
O=C(O)P(=O)(O)O	3.96	-2.94	inactive	inactive	inactive	inactive	inactive	inactive	inactive	inactive	inactive	inactive	inactive	inactive	inactive	inactive	inactive	inactive		
N=C(N)N1CCc2ccccc2C1	15.6	0.433	inactive	inactive	inactive	inactive	inactive	inactive	inactive	inactive	inactive	inactive	inactive	inactive	inactive	inactive	inactive	inactive		
O[C@@H](c1cc(C(F)(F)F)nc2c(C(F)(F)F)cccc12)[C@H]1CCCCN1			0.0355 µM (active)	0.0079 µM (active)	0.0112 µM (active)	0.02 µM (active)	0.0282 µM (active)	0.0282 µM (active)	0.0708 µM (active)	0.0794 µM (active)	0.0501 µM (active)	0.12 µM (active)	0.213 µM (active)	0.379 µM (active)	0.0849 µM (active)	0.213 µM (active)	0.0953 µM (active)	0.0398 µM (active)	0.0316 µM (active)	0.0126 µM (active)
CC(=O)Nc1ccc(OC(=O)c2ccccc2OC(C)=O)cc1	-24.5	5.15	inactive	inactive	inactive	inactive	inactive	inactive	inactive	inactive	inactive	inactive	inactive	inactive	inactive	inactive	inactive	inactive		
O=C(O)Cc1csc(-c2ccc(Cl)cc2)n1	1.5	8.07	inactive	inactive	inactive	inactive	inactive	inactive	inactive	inactive	inactive	inactive	inactive	inactive	inactive	inactive	inactive	inactive		
Cc1nc(-c2ccc(Cl)cc2)oc1COC(C)(C)C(=O)O	9.36	9.87	inactive	inactive	inactive	inactive	inactive	inactive	inactive	inactive	inactive	inactive	inactive	inactive	inactive	inactive	inactive	inactive		
CCCCC(CC)COC(=O)c1ccc(N(C)C)cc1 (stereo unspecified)	7.25	-4.81	inactive	inactive	inactive	inactive	inactive	inactive	inactive	inactive	inactive	inactive	inactive	inactive	inactive	inactive	inactive	inactive		
FC1(F)C(F)(F)C(F)(F)C2(F)C(F)(F)C(F)(F)C(F)(F)C(F)(F)C2(F)C1(F)F (stereo unspecified)	5.48	12.9	inactive	inactive	inactive	inactive	inactive	inactive	inactive	inactive	inactive	inactive	inactive	inactive	inactive	inactive	inactive	inactive		

— PubChem BioAssay (NCATS)
